# Compound activity as filed in PubChem BioAssay.
# The entries come from a sample that favours hits as a whole.
# CHX counter = affects cycloheximide protein synthesis inhibition readout, counter-screen; cell reporter, cycloheximide protein synthesis inhibition counterscreen; max response, %; 300,000 compounds, 12% hits; AID 2314; in the data active means max response mostly above about 13%, no sharp cut-off; inactive means mostly below about 14%; further: read at 38.3 µM for the half of the compounds with a filed dose
# LmPK inhibitor = inhibitors of Leishmania mexicana pyruvate kinase. Q27686. purified LmPK, Kinase-Glo ATP luminescence, 1 h. Potency, µM (highest dose often 57.5 µM), most hits filed as inhibitors. 290,000 compounds, 0.37% hits
# Target sequence (Q27686 whole entry, looked up): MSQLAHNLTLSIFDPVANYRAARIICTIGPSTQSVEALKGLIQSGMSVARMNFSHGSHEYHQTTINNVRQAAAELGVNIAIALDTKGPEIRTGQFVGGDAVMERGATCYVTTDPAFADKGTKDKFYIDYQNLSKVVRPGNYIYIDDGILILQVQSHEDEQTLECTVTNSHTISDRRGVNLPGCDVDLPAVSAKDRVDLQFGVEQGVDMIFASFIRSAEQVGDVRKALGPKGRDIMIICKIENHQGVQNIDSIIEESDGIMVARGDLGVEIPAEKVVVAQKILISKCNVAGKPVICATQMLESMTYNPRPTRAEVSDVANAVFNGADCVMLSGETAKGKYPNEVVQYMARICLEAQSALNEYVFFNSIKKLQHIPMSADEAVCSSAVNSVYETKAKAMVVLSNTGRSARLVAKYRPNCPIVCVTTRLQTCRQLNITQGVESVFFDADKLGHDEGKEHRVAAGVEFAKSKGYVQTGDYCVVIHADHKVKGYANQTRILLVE
#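 ATP generated from ADP (0.1 mM) and PEP (0.5 mM) by 0.1 nM LmPK over 1 h at room temperature (pH 7.2 imidazole buffer) was detected by coupled luciferase luminescence. Values were normalized to uninhibited and no-enzyme wells.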
# SARS PLpro yeast = blocks SARS-CoV papain-like protease in a yeast assay. S. cerevisiae expressing SARS-CoV PLpro, growth rescue. Potency, µM (top dose mostly 32.9 µM), most hits filed as activators. 330,000 compounds, 0.19% hits. AID 485353; calls by dose curve; further: nearly all actives have a fitted effect of over 55% in size
# Shiga toxin inh = inhibitors of Shiga toxin in Vero cells | Vero cells, Shiga toxin protein synthesis inhibition reporter | AID 2315 | 290,000 compounds, 9.2% hits | inhibition, % at 38.7 µM; in the data active means inhibition mostly above about 28%, no sharp cut-off; inactive means mostly below about 43%
# NS1 inh = influenza NS1 inhibition; 270,000 compounds, 0.4% hits; AID 2326; Potency, µM (doses to about 46.1 µM); calls by dose curve; further: actives are rising curves; nearly all actives have a fitted effect of over 50% in size
#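 S. cerevisiae expressing influenza A NS1, grown in glucose, washed, then diluted 1:100 into pH 6.0 -URA galactose medium with 23 nl compound. Growth recovery read as OD600; NS1-free strain serves as control.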
# Tb PYK inh = blocks Trypanosoma brucei pyruvate kinase | 410,000 compounds, 0.12% hits | Q57TT1 | TbPYK enzyme, Kinase-Glo Plus ATP luminescence, 45 min | Potency, µM (highest dose often 76.8 µM), hits mostly inhibitors; further: nearly all actives have a fitted effect of over 50% in size
#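 Luminescent Kinase-Glo Plus end-point after 45 min room-temperature reaction of T. brucei pyruvate kinase started with 130 uM ADP (final). Buffer TEA 50 mM pH 7.2 with KCl, MgCl2, BSA, Tween-20; titration-based qHTS with fitted concentration-effect curves.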
# Numbers stand for hits; – = inactive; ? = inconclusive; · = no result shown; [ ] = another dose, or the depositor's remark. Unless noted, the call rests on the fitted dose curve; in most records, active means well fitted curve in the direction sought with a large enough effect; inconclusive means small, poorly fitted or top-dose-only effect, or another doubt; inactive means no such curve, though single readings can be large; an effect the other way counts as inactive or inconclusive.
SMILES,CHX counter,LmPK inhibitor,SARS PLpro yeast,Shiga toxin inh,NS1 inh,Tb PYK inh
Cc1occc1C(=O)NCCc1ccc(Cl)cc1,–,–,–,–,–,–
Cc1cc(OC(=O)c2c(C)cc(OC(=O)c3c(C)cc(O)cc3O)cc2O)cc(O)c1C(=O)O,·,·,·,·,·,–
COc1cc(C=C2C(=O)OC(C)(C)OC2=O)cc(Cl)c1OCC(=O)Nc1ccccc1,–,–,–,–,–,–
Cc1ccc(C)c(NC(=O)Cn2c(=O)n(CCCS(=O)(=O)C3CCCCC3)c(=O)c3ccccc32)c1,·,·,·,·,·,–
O=C1CN(c2nc(-c3cccs3)nc3sc4c(c23)CCCC4)CCN1,35,–,–,58,–,?
COc1ccc(C(=O)C(OC(=O)c2ccccc2)c2ccccc2)cc1 (stereo not drawn),49,–,–,104,–,–
CCc1c(C)nc2ccc(Br)cc2c1Cl,–,–,–,–,–,–
COc1ccc(-c2noc(Cc3cccs3)n2)cc1,32,–,–,82,–,–
C[C@@]12CCC[C@H]1[C@@H]1CC[C@H]3C[C@@H](O)CC[C@]3(C)[C@H]1CC2,·,·,·,·,·,–
Cc1nc2cc3ccccc3cc2c(=O)[nH]1,31,?,–,46,–,–
Brc1ccccc1C1CC(c2ccccc2)=Nc2ccccc2N1 (stereo not drawn),96.7,–,–,90.5,–,–
Cc1sc(NC(=O)CSc2nc(N)cc(N)n2)c(C#N)c1C,–,–,–,–,–,–
CCC(=O)Oc1c(Sc2ccc(Cl)cc2)c(C)nn1C(C)(C)C,·,·,·,·,·,–
COc1ccc(-c2noc(Cc3ccccc3OC)n2)cc1,–,–,–,–,–,–
COc1ccc2[nH]cc(CCNC(=O)Nc3cccc(F)c3)c2c1,·,·,·,·,·,–
O=C(COC(=O)c1ccc[nH]c1=O)NCCc1ccc(Cl)cc1Cl,79,–,–,98,–,–
C[C@H]1C[C@@H]2[C@H]([C@@H](O)C[C@@]3(C)[C@H]2CC[C@]3(O)C(=O)COC(=O)CCC(=O)O)[C@@]2(C)C=CC(=O)C=C12,·,·,·,·,·,–
Cc1ccc(-c2ccc(C(=O)NCc3ccccc3)o2)c2ccccc12,–,–,–,–,–,–
CC(C)(C)c1ccc(OCCON2C(=O)CCC2=O)c(Cl)c1,38.8,–,–,63.5,–,–
COc1ccc(C(=O)Nc2nc(C)c(C)s2)cc1OC,55.0,–,–,95.7,–,–
O=C(/C=C/c1ccc2c(c1)OCO2)NCCSCc1cccc(Cl)c1,21,–,–,–,–,–
O=C(CSc1ccc2ccccc2n1)N/N=C/c1ccc(O)cc1,11,–,–,–,–,–
Cc1ccc(NC(=O)c2cccs2)cc1[N+](=O)[O-],36,–,–,38,–,–
CCOC(=O)CNC(=O)Nc1cc(C(C)(C)C)nn1-c1ccccc1,37,–,–,–,–,–
O=C(/C=C/Nc1ccc([N+](=O)[O-])cc1)c1ccc(Br)cc1,–,–,–,–,–,–
SMILES,CHX counter,LmPK inhibitor,SARS PLpro yeast,Shiga toxin inh,NS1 inh,Tb PYK inh
Cc1cc(C(=O)CSc2nnnn2C)c(C)n1-c1ccc2c(c1)OCCO2,37.5,–,–,142.4,–,–
COc1cccc(C2=NOC(C(=O)NCc3ccco3)C2)c1 (stereo not drawn),–,–,–,–,–,–
CNC(=O)/C(C#N)=C/c1cccc(Oc2ccccc2)c1,42.0,–,–,64.0,–,–
C=CCN(CC=C)C(=O)CN1C(=O)NC(c2ccccc2)(c2ccccc2)C1=O,–,–,–,–,–,–
CC(=O)c1cccc(NC(=O)c2ccc(C)o2)c1,25.7,–,–,–,·,–
O=C(N/N=C/c1cccn1-c1ccccc1)c1ccncc1,–,–,–,–,·,–
O=C(Nc1nccs1)c1ccc(Cl)c([N+](=O)[O-])c1,42.8,–,–,–,–,–
Cc1ccc(C)c(C(=O)CSc2nc3ccccc3c(=O)[nH]2)c1,–,–,–,–,–,–
CCOC(=O)c1cnc2cc(C)nn2c1C,–,–,–,–,–,–
CCCCOc1ccc(C(C)NC(=O)c2cccc(Nc3nc4ccccc4n4nnnc34)c2)cc1 (stereo not drawn),·,·,·,·,·,–
CC(=O)C1CCCN(C(=O)c2ccc3nc(Cc4cccc(Cl)c4)oc3c2)C1 (stereo not drawn),12.9,–,–,–,–,–
COc1ccc(C(C(=O)NC2CCCCC2)N(C(=O)c2snc(C(N)=O)c2N)c2ccc(OC)cc2OC)cc1 (stereo not drawn),–,–,–,–,–,–
O=C(NCCc1ccccc1)c1ccccc1C(=O)NCCc1ccccc1,·,·,·,·,·,–
Cc1ccc(NC(=O)COC(=O)c2ccc([N+](=O)[O-])o2)cc1S(=O)(=O)N1CCCCCC1,28,–,–,59,·,–
O=S(=O)(c1cccc(C(F)(F)F)c1)N1CCN(c2nc(-c3cccs3)nc3cc(Cl)ccc23)CC1,–,·,·,–,·,·
Cc1ccc(SCC(=O)OCC(=O)NC2CCCCCC2)cc1,–,–,–,–,–,–
COc1ccc(-c2nc(N)n(C(=O)c3ccco3)n2)cc1,–,–,–,–,·,–
COCCCNC(=O)/C=C1\Sc2ccccc2N(Cc2ccccc2F)C1=O,32,–,–,–,·,–
CC(C)c1ccc(NC(=O)COc2ccccn2)cc1,45.1,–,–,84.0,·,–
COc1ccc(-n2c(-c3ccc(F)cc3)cnc2SCC(=O)NCc2ccco2)cc1,49,–,–,103,–,–
Cc1ccc(C(=O)Nc2c[nH]c(=O)[nH]c2=O)cc1,–,–,–,·,–,–
O=C(/C=C/c1ccc(OC(F)F)cc1)OCC(=O)N1CCN(C(=O)c2ccco2)CC1,–,–,–,–,–,–
CC(C)CC1c2[nH]c3ccccc3c2CCN1C(=O)C1CCOCC1 (stereo not drawn),–,–,–,–,–,–
COc1ccccc1N1CCN(C(=O)c2cc3c(s2)CCCCC3)CC1,–,–,–,–,–,–
CN(C)CCNc1oc(-c2ccc(COc3ccc(Cl)cc3)o2)nc1C#N,·,·,·,·,·,–
SMILES,CHX counter,LmPK inhibitor,SARS PLpro yeast,Shiga toxin inh,NS1 inh,Tb PYK inh
O=C(Cc1cccs1)NCc1ccccc1F,18.3,–,–,52.4,–,–
CN(C)c1ccc(-c2noc(-c3ccccc3O)n2)cc1,46.9,–,–,126.2,–,–
COc1cccc(OCCn2cc(C=O)c3ccccc32)c1,23,–,–,·,?,–
Oc1ccc(F)cc1-c1cc(-c2ccc3c(c2)OCCO3)n[nH]1,42,–,–,90,–,–
CCCc1ccc(-c2cc(C(=O)N/N=C/c3ccc([N+](=O)[O-])o3)c3ccccc3n2)cc1,22.8,–,–[6.58 µM],–,–,–
Cc1ccccc1OCC(=O)Nc1ccc(OCc2cc(=O)n3ccccc3n2)cc1,·,·,·,·,·,–
COc1ccc(-c2cc(C(=O)N3CCN(S(=O)(=O)c4ccccc4)CC3)[nH]n2)cc1,5.9,–,–,–,–,–
CCC1CN(C(=O)N2CCC(C(=O)NCc3cc(OC)ccc3OC)CC2)c2ccccc2O1 (stereo not drawn),·,·,·,·,·,–
Cc1cccnc1NC(=S)Nc1ncccc1C,31,?,–,68,–,–
N#Cc1c(NC(=O)CSc2ncc(-c3ccccc3)n2CC2CCCO2)sc2c1CCCC2 (stereo not drawn),–,–,–,–,–,–
Cc1ccccc1C(=O)O/N=C(\N)Cc1cccs1,88,–,–,95,–,–
